Assay outcomes deposited in PubChem by The Scripps Research Institute Molecular Screening Center.
Most compounds without a hit are left out; they make up all but 3.5% or so of the library.
GPR151 activ – activators of human GPR151, primary screen, cell-based, PathHunter beta-arrestin, luminescence; PathHunter beta-arrestin GPR151 cells; activation, % at 11.2 µM; hit rate 1% among 650,000; in the data active means activation above about 4.9%
TEAD-YAP inh – TEAD-YAP interaction inhibition, primary screen, TEAD-YAP interaction inhibitor project, luminescence, HEK-TIYL cells | TEAD-Gal4/YAP UAS-luciferase luminescence | inhibition, % at 9.12 µM | hit rate 1.4% among 640,000 | AID 1259422, 2018; in the data active means inhibition above about 32%
FBW7 act – FBW7 E3 ligase activators, primary screen, biochemical, AlphaScreen, human | hit rate 0.13% among 650,000 | AlphaScreen FBW7–phospho-cyclin E peptide binding, activator screen | F-box/WD repeat-containing protein 7 (Homo sapiens), Q969H0 | normalized activity (activation), % at 26.1 µM; in the data active means normalized activity above about 1.9%;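 further: purified mutant Fbw7 with reduced substrate affinity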
MITF inh – MITF inhibitors, primary screen, biochemical, AlphaScreen, human. AlphaScreen MITF homodimerization, bead proximity signal. inhibition, % at 2.6 µM. hit rate 0.91% among 650,000; in the data active means inhibition above about 50%
Target sequence (O75030 whole entry, looked up): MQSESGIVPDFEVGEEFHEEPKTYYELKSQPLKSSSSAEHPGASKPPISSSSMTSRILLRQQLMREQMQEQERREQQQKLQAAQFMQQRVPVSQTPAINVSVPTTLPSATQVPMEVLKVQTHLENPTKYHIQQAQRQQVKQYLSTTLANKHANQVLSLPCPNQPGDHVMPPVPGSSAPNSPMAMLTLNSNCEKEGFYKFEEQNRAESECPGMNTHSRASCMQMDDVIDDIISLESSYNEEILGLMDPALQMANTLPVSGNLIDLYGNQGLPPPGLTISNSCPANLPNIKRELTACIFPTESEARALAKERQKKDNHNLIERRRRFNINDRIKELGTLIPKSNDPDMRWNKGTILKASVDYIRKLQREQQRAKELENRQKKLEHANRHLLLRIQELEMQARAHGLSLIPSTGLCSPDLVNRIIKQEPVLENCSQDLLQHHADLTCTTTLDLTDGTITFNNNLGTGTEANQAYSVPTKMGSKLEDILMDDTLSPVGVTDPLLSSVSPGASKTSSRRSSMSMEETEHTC
GPR151 confirm – GPR151 activators, triplicate retest, confirmation, cell-based, PathHunter beta-arrestin, luminescence | shares compounds with GPR151 activ | GPR151 PathHunter beta-arrestin cells, 90 min; % of EA-reagent control over plate median | activation, % at 11.2 µM | 6,700 tested, under 10 active | AID 1508609, 2020;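 active means mean percent activation across replicates above the confirmation screen cutoff of 4.91%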
GPR119 ag – GPR119 activators in beta-arrestin cells, counter-screen for GPR151 activator project, cell-based, PathHunter beta-arrestin, luminescence, triplicate. activation, % at 11.2 µM. hit rate 0.3% among 6,700. 90 min; 0 = compound-well median, 100 = enzyme-acceptor control. shares compounds with GPR151 activ;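 active means mean percent activation in the counterscreen above 29.09%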;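 further: counterscreen on off-target GPR119 to flag nonselective hits from the GPR151 activator screen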
Large screens that a line does not name were inactive (follow-up assays come after a bar, where shown); ! = repeats disagree.

CC(=O)c1c(C)[nH]c(C(=O)COc2cc(C)cc(C)c2)c1C	GPR151 activ 5.6 | GPR151 confirm inactive | GPR119 ag inactive
COC(=O)N/N=C\c1c(C)nn(-c2ccccc2)c1Cl	none
O=c1[nH]c2ccc(Br)cc2[nH]c1=O	none
COc1ccc(O)c(/C=N/NC(=S)NCc2ccccc2)c1	none
O=C1CCCC2=C1C(c1ccncc1)Nc1ccc(C(=O)c3ccccc3)cc1N2 (stereo not drawn)	none
COc1ccccc1CNC(=O)c1cnn2c(C)c(Cc3ccc(C)cc3)c(C)nc12	GPR151 activ 5.6 | GPR151 confirm inactive | GPR119 ag inactive
CC(C)(N)C(=O)Nc1ccc(Br)cc1	none
FC(F)(F)c1cccc(CNc2nc(Nc3cnccn3)nc3c2ncn3-c2ccccc2)c1	none
O=C(Nc1ccc(N2CCOCC2)cc1)c1csc(N2CCC(N3CCOCC3)CC2)n1	none
Cc1ccc2c(CC(=O)Nc3sc4c(c3C(N)=O)CCCC4)coc2c1	none
CN1CCN(c2c(F)cc3c(=O)c(C(=O)O)cn(CCF)c3c2F)CC1	GPR151 activ 6.3! | GPR151 confirm inactive | GPR119 ag inactive
O=[N+]([O-])c1ccc(CN2CCN(Cc3cc(Br)ccc3O)CC2)cc1	GPR151 activ 6.6 | GPR151 confirm inactive | GPR119 ag inactive
Cc1cc(NC(=O)CN2CCN(Cc3ccccc3)CC2)no1	none
CC[C@H](C)[C@H](NC1CCCN(c2nc(C)c3ccc(C)cc3n2)CC1)C(=O)OC (stereo partly drawn)	none
NCCCC[C@@H]1NC(=O)[C@@H]2C[C@H](NC(=O)c3cnn(-c4ccccc4)c3C(F)(F)F)CN2C1=O	none
Cc1ccc(OCCCCn2cnc3ccccc3c2=O)cc1	GPR151 activ 5.5 | GPR151 confirm inactive | GPR119 ag inactive
COc1cccc(OC)c1-c1[nH]nc2nc(-c3ccc(=O)[nH]c3)ccc12	GPR151 activ 6.7 | GPR151 confirm inactive | GPR119 ag inactive
CCSc1nc(-c2ccco2)nc2c1c(=O)n(C)c(=O)n2C	GPR151 activ 6.3 | GPR151 confirm inactive | GPR119 ag inactive
O=C(CSc1nc2ccccc2c(=O)n1NC(=O)c1ccccc1)c1ccc(Br)cc1	none
O=[N+]([O-])c1cccc(C2SCCN2S(=O)(=O)c2ccc(Br)cc2)c1 (stereo not drawn)	GPR151 activ 5.8 | GPR151 confirm inactive | GPR119 ag inactive
CC(=O)c1ccc(S(=O)(=O)NCc2cccs2)cc1	none
CCC(=O)Nc1ccc(NC(=O)/C=C/c2cc(Br)ccc2OC)cc1	GPR151 activ 9.6 | GPR151 confirm inactive | GPR119 ag inactive
NC(=O)C1CCCc2c1[nH]c1ccc(Cl)cc21 (stereo not drawn)	none
C/C=C(\C)CN1CCCC(C(=O)OCC)C1 (stereo not drawn)	none
COc1ccc(OC)c(C2=C/C(=C/c3cccc(OC)c3OC)C(=O)O2)c1	GPR151 activ 5.1 | GPR151 confirm inactive | GPR119 ag inactive
Oc1ccc(CCNc2ccnc(N3CCN(c4ccccn4)CC3)n2)cc1	GPR151 activ 6.2 | GPR151 confirm inactive | GPR119 ag inactive
COC(=O)C1=C(NC(=O)c2cc(Cl)cc(Cl)c2)CCS1	none
O=C(O)c1cccc(N/N=C/c2cccc3ccccc23)c1	none
N#Cc1ccccc1NC(=O)CSc1ccc([N+](=O)[O-])cn1	none
CCc1nccn1S(=O)(=O)c1ccc(OC)c2ccccc12	GPR151 activ 6.8 | GPR151 confirm inactive | GPR119 ag inactive
CCOc1ccc(NC(=O)C2c3cccc[n+]3CC(=O)N2c2ccccc2O)cc1 (stereo not drawn)	GPR151 activ 5.1 | GPR151 confirm inactive | GPR119 ag inactive
CC(=O)OC12CC3C(C1C(C)=NN2C(=O)C(=O)N1N=C(C)C2C4C(CC21OC(C)=O)C4(C)C)C3(C)C (stereo not drawn)	GPR151 activ 7.8 | GPR151 confirm inactive | GPR119 ag inactive
O=C(/C=C/c1c(F)cccc1Cl)NCCN1CCOCC1	GPR151 activ 6.2 | GPR151 confirm inactive | GPR119 ag inactive
COc1ccc(NC(=O)CCCCCN2C(=O)c3cccc([N+](=O)[O-])c3C2=O)c(OC)c1	GPR151 activ 7.9 | GPR151 confirm inactive | GPR119 ag inactive
CN1CCN(CCCNC(=O)c2cc3c(-c4ccc(Cl)cc4)nn(C)c3s2)CC1	none
Cc1ccc(NC(=O)COc2cccc3c2CCN(Cc2cccnc2)C3=O)c(C)c1	GPR151 activ 5.4 | GPR151 confirm inactive | GPR119 ag inactive
CCN(CC)c1ccc2c(C)cc(=O)oc2c1	none
O=C(N[C@H]1CCCCNC1=O)c1ccc(CN2CCC(c3ccccc3)CC2)[nH]c1=O	GPR151 activ 5.3 | GPR151 confirm inactive | GPR119 ag inactive
O=C(NNc1ccccn1)Nc1ccc(Cl)cc1	GPR151 activ 6.5 | GPR151 confirm inactive | GPR119 ag inactive
Cc1ccc(C(=O)NC(=S)NNc2nc3ccccc3[nH]2)cc1	GPR151 activ 5.3 | GPR151 confirm inactive | GPR119 ag inactive
COc1cccc(NC(=O)C(CCSC)NC(=O)C2CCC(C)CC2)c1 (stereo not drawn)	GPR151 activ 10.2 | GPR151 confirm inactive | GPR119 ag inactive
O=C(COC(=O)c1cc([N+](=O)[O-])ccc1NCCO)Nc1ccc(F)cc1F	GPR151 activ 5.6 | GPR151 confirm inactive | GPR119 ag inactive
COc1cc(OC)cc(-c2nc(-c3ccccc3)no2)c1	none
CCn1c(=O)c(=O)[nH]c2cc(C(=O)NNC(=O)Cc3nc4ccccc4n3C)ccc21	none
COc1cccc(CC2(CO)CCCN(Cc3cccc(OC)c3OC)C2)c1 (stereo not drawn)	GPR151 activ 6.2 | GPR151 confirm inactive | GPR119 ag inactive
COc1ccc(NC(=O)CCNc2c(N3CCCC3)c(=O)c2=O)cc1	GPR151 activ 6.1 | GPR151 confirm inactive | GPR119 ag inactive
CC1(C)CC2CC(C)(CN2CC(O)COc2ccccc2)C1 (stereo not drawn)	none
COc1cc(C(=O)Nc2cc(=O)n(C)c(=O)n2C)cc(OC)c1OC	GPR151 activ 5.7 | GPR151 confirm inactive | GPR119 ag inactive
Cc1cc(Br)ccc1NC(=O)c1ccc(C#N)cc1F	GPR151 activ 13 | GPR151 confirm inactive | GPR119 ag inactive
COc1ccc(CNC(=O)c2ccc(Cn3c(=S)[nH]c4cc5c(cc4c3=O)OCO5)cc2)cc1	none
CCCCOc1ccc(C(=O)N/C(=C/c2ccc([N+](=O)[O-])cc2)C(N)=O)cc1	none
CCCCCSc1nc(C)cc(=O)[nH]1	none
CCNC(=S)N1CCN(Cc2ccc(F)cc2)CC1	GPR151 activ 6.6 | GPR151 confirm inactive | GPR119 ag inactive
